According to PubChem BioAssay AID1159580 (chemical genetic matrix, 2015):
Among all 5,500 compounds or so, about 2,000 (36%) were called active. Not shown: some 18% with an inconclusive outcome. No stated cut-off is given here; in the data, active means normalized growth mostly below about 0.91 (no sharp cut-off); inconclusive means no clear call, values can overlap the other calls; inactive means mostly above about 0.92. This is one part of the list.

Assay: chemical genetic growth profiling, strain panel (AID 1159580);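 further: tested at 20 µM; growth read once vehicle control cultures reached saturation at 30 °C; 1 = growth at the plate median or of vehicle wells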
Settings: S. cerevisiae deletion strains, growth OD

Measured: normalized growth

O=S(=O)(c1cccc2c(I)cccc12)N1CCCNCC1
inactive: locus YAL013W, strain DEP1, stronger effect = lower value 0.983 | locus YAL040C, strain CLN3, stronger effect = lower value 0.979 | locus YCL061C, strain MRC1 (second series), stronger effect = lower value 0.984 | locus YDR150W, strain NUM1, stronger effect = lower value 0.991 | locus YDR363W, strain ESC2, stronger effect = lower value 0.958 | locus YER002W, strain NOP16, stronger effect = lower value 1.01 | locus YGR078C, strain PAC10, stronger effect = lower value 0.982 | locus YGR229C, strain SMI1, stronger effect = lower value 1 | locus YJR075W, strain HOC1, stronger effect = lower value 1.01 | locus YNL128W, strain TEP1, stronger effect = lower value 1.06 | locus YNL153C, strain GIM3, stronger effect = lower value 0.927 | locus YNL175C, strain NOP13, stronger effect = lower value 0.995 | locus YNL197C, strain WHI3, stronger effect = lower value 0.986 | locus YNL224C, strain SQS1, stronger effect = lower value 1.02 | locus YOR083W, strain WHI5 (second series), stronger effect = lower value 0.932 | locus YPL241C, strain CIN2, stronger effect = lower value 0.984

C[C@]12C=CC(=O)C=C1CCC1C2[C@@H](O)C[C@@]2(C)C1CC[C@]2(O)C(=O)COP(=O)(O)O (stereo partly specified)
inactive: locus YAL021C, strain ccr4, stronger effect = lower value 1.01 | locus YAL026C, strain drs2, stronger effect = lower value 1 | locus YAL030W, strain snc1, stronger effect = lower value 1 | locus YBL061C, strain skt5, stronger effect = lower value 0.995 | locus YBR009C, strain hhf1, stronger effect = lower value 1 | locus YBR023C, strain chs3, stronger effect = lower value 0.998 | locus YBR171W, strain sec66, stronger effect = lower value 0.995 | locus YBR231C, strain swc5, stronger effect = lower value 1.01 | locus YBR279W, strain paf1, stronger effect = lower value 1.01 | locus YCL011C, strain gbp2, stronger effect = lower value 1 | locus YCL016C, strain dcc1, stronger effect = lower value 0.995 | locus YCL061C, strain MRC1, stronger effect = lower value 0.995 | locus YCL069W, strain vba3, stronger effect = lower value 1.01 | locus YCR088W, strain abp1, stronger effect = lower value 1.01 | locus YDL005C, strain med2, stronger effect = lower value 1 | locus YDL040C, strain nat1, stronger effect = lower value 0.997 | locus YDR001C, strain nth1, stronger effect = lower value 1 | locus YDR069C, strain doa4, stronger effect = lower value 0.998 | locus YDR137W, strain rgp1, stronger effect = lower value 1.02 | locus YDR159W, strain sac3, stronger effect = lower value 0.98 | locus YDR195W, strain ref2 0.954 | locus YDR297W, strain sur2, stronger effect = lower value 1 | locus YDR334W, strain swr1, stronger effect = lower value 1.01 | locus YDR335W, strain msn5, stronger effect = lower value 0.998 | locus YDR392W, strain spt3, stronger effect = lower value 0.96 | locus YEL003W, strain gim4, stronger effect = lower value 1.01 | locus YEL037C, strain rad23, stronger effect = lower value 1.04 | locus YEL061C, strain CIN8 (second series), stronger effect = lower value 0.999 | locus YER015W, strain faa2, stronger effect = lower value 0.999 | locus YER016W, strain bim1, stronger effect = lower value 0.99 | locus YER111C, strain swi4, stronger effect = lower value 0.998 | locus YER155C, strain BEM2 (second series), stronger effect = lower value 1.01 | locus YFR010W, strain ubp6, stronger effect = lower value 1.01 | locus YGL167C, strain pmr1, stronger effect = lower value 1 | locus YGL173C, strain kem1, stronger effect = lower value 1 | locus YGL227W, strain vid30, stronger effect = lower value 0.996 | locus YGL240W, strain doc1, stronger effect = lower value 0.996 | locus YGL253W, strain hxk2, stronger effect = lower value 0.995 | locus YHR013C, strain ard1, stronger effect = lower value 1 | locus YHR027C, strain rpn1, stronger effect = lower value 1 | locus YHR030C, strain SLT2, stronger effect = lower value 1.04 | locus YHR079C, strain IRE1, stronger effect = lower value 1.02 | locus YHR142W, strain chs7, stronger effect = lower value 0.999 | locus YJL092W, strain hpr5, stronger effect = lower value 0.993 | locus YJL095W, strain BCK1 (second series), stronger effect = lower value 0.994 | locus YJL095W, strain BCK1, stronger effect = lower value 0.977 | locus YJL115W, strain asf1, stronger effect = lower value 0.995 | locus YJL129C, strain trk1, stronger effect = lower value 1 | locus YJL154C, strain vps35, stronger effect = lower value 1.01 | locus YJL164C, strain tpk1, stronger effect = lower value 0.995 | locus YJL166W, strain qcr8, stronger effect = lower value 1.01 | locus YJL187C, strain SWE1, stronger effect = lower value 1.01 | locus YJR066W, strain TOR1, stronger effect = lower value 0.973 | locus YKL160W, strain elf1, stronger effect = lower value 1 | locus YKR026C, strain gcn3, stronger effect = lower value 0.984 | locus YKR091W, strain srl3, stronger effect = lower value 1 | locus YLL001W, strain dnm1, stronger effect = lower value 1 | locus YLL026W, stronger effect = lower value 0.992 | locus YLL041C, strain sdh2, stronger effect = lower value 1 | locus YLR027C, strain aat2, stronger effect = lower value 1.01 | locus YLR113W, strain HOG1, stronger effect = lower value 0.984 | locus YLR221C, strain rsa3, stronger effect = lower value 1.01 | locus YLR258W, strain gsy2, stronger effect = lower value 1 | locus YLR262C, strain YPT6 (second series), stronger effect = lower value 1.01 | locus YLR320W, strain mms22, stronger effect = lower value 1 | locus YLR342W, strain FKS1, stronger effect = lower value 0.989 | locus YLR357W, strain rsc2, stronger effect = lower value 0.983 | locus YLR370C, strain arc18, stronger effect = lower value 1 | locus YLR384C, strain iki3, stronger effect = lower value 1 | locus YML120C, strain ndi1, stronger effect = lower value 1.01 | locus YMR058W, strain fet3, stronger effect = lower value 0.996 | locus YMR125W, strain sto1, stronger effect = lower value 0.98 | locus YMR129W, stronger effect = lower value 1.01 | locus YMR205C, strain PFK2, stronger effect = lower value 0.992 | locus YMR231W, strain pep5, stronger effect = lower value 1 | locus YNL071W, strain lat1, stronger effect = lower value 1 | locus YNL183C, strain NPR1, stronger effect = lower value 0.973 | locus YNL209W, strain ssb2, stronger effect = lower value 1 | locus YNL248C, strain rpa49, stronger effect = lower value 1.02 | locus YNL322C, strain KRE1 (second series), stronger effect = lower value 1 | locus YNR049C, strain mso1, stronger effect = lower value 1.01 | locus YOR001W, strain rrp6, stronger effect = lower value 1.01 | locus YOR070C, strain gyp1, stronger effect = lower value 0.994 | locus YOR080W, strain dia2, stronger effect = lower value 0.998 | locus YOR083W, strain WHI5, stronger effect = lower value 1.01 | locus YOR106W, strain vam3, stronger effect = lower value 1.01 | locus YOR231W, strain MKK1, stronger effect = lower value 1.02 | locus YOR265W, strain rbl2, stronger effect = lower value 0.995 | locus YOR270C, strain vph1, stronger effect = lower value 1.03 | locus YOR290C, strain snf2, stronger effect = lower value 1.02 | locus YPL051W, strain arl3, stronger effect = lower value 1.01 | locus YPL078C, strain atp4, stronger effect = lower value 1 | locus YPL106C, strain sse1, stronger effect = lower value 1.01 | locus YPL240C, strain hsp82, stronger effect = lower value 0.996 | locus YPL256C, strain CLN2, stronger effect = lower value 0.997
